Results reported in PubChem BioAssay.
Activity calls are given as the source filed them. Unless noted, no rule for the calls is given here.

Tests used:
[1] = tested on: Wnt5a (protein binding on small-molecule microarray); test: Wnt5a binders on small-molecule microarray, primary screen, biophysical, 635/667 nm fluorescence (AID 1142); settings: 635 nm fluorescence, higher = more signal;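 also: fluorescence read at 667 nm with signal to noise per printed feature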
[2] = cell viability in Huh7 cells, primary screen, cytotoxicity control for HCV replication inhibitor project, CellTiter-Glo luminescence, basal, 48 h (AID 1143); settings: Huh7 HCV replicon, higher = more signal, called active from +8 up or from −8 down;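 also: Huh7 hepatoma cells carrying a hepatitis C replication reporter with no stimulus; test concentration not given here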
[3] = P. aeruginosa biofilm formation inhibitors, primary screen, PAO1 strain, BacTiter-Glo luminescence, LB-PBS (AID 1144); settings: 12 h, higher = more signal
[4] = CREB reporter modulators without forskolin, primary screen, cell-based, PC12, CRE-LacZ reporter, unstimulated (AID 1145); settings: no forskolin, luminescence, 4.5 h, higher = more signal, called active from +8 up or from −8 down
[5] = CREB reporter modulators under forskolin, primary screen, cell-based, PC12, CRE-LacZ reporter, forskolin-stimulated (AID 1146); settings: luminescence, 4.5 h, higher = more signal, called active from +8 up or from −8 down;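 also: PC12 cells with 6xCRE LacZ reporter stimulated by forskolin 10 µM; beta-galactosidase reporter signal reflecting CREB driven transcription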
[6] = target: Streptavidin (Streptomyces avidinii) (UniProt P22629); test: streptavidin binders on small-molecule microarray, primary screen, artefact control for SMM compound annotation, biophysical, 635/667 nm fluorescence (AID 1147); settings: streptavidin binding, higher = more signal;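 also: signal reflects streptavidin binding to arrayed compounds as a control protein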
Chain of Streptavidin (Streptomyces avidinii) (P22629 whole entry, looked up): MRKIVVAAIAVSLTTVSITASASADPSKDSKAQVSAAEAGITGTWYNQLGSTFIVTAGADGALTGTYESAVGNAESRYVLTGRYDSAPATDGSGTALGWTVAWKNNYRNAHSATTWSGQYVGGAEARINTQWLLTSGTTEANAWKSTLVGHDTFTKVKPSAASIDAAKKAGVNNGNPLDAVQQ

[7] = small-molecule binders of probe aInhba, primary screen, biochemical, small-molecule microarray, 635/667 nm fluorescence (AID 1148); settings: higher = more signal;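 also: score merges 667nm spot fluorescence with signal-to-noise for antibody binding to printed compounds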
Torsin-1A (Homo sapiens) [8] = target: Torsin-1A (Homo sapiens) (UniProt O14656); test: torsin A binders from cell lysate, primary screen, small-molecule microarray, wild-type, 635/667 nm (AID 1149); settings: COS7 hTOR1A-WT lysate, 635 nm fluorescence, higher = more signal
Chain of Torsin-1A (Homo sapiens) (O14656 whole entry, looked up): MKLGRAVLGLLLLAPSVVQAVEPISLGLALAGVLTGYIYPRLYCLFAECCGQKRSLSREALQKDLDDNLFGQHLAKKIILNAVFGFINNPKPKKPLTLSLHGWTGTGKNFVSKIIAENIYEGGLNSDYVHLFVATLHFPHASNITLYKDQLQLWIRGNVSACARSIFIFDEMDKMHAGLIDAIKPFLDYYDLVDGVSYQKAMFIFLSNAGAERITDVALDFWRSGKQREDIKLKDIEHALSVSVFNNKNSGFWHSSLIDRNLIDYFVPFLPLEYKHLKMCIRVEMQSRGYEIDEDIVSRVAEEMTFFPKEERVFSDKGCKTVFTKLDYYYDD

Torsin-1A (Homo sapiens) [9] = target: Torsin-1A (Homo sapiens) (UniProt O14656); test: small-molecule binders of mutant TOR1A in lysate, primary screen, cell lysate, small-molecule microarray, COS7 lysate, 635/667 nm fluorescence (AID 1150); settings: COS7 hTOR1A mutant lysate, 635 nm fluorescence, higher = more signal;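 also: score pools 667 nm emission and signal to noise measuring lysate protein binding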
[10] = tested on: Sonic hedgehog protein (Shh); test: small-molecule binders of Shh protein, primary screen, biochemical, small-molecule microarray, 635/667 nm fluorescence (AID 1151); settings: small-molecule microarray binding, 635 nm fluorescence; higher = more signal;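 also: Shh protein binding to compounds spotted on small-molecule microarray slides; score combines spot fluorescence intensity with signal-to-noise across triplicate slides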
[11] = E. coli DRC41 culture turbidity changes, primary screen, E. coli filamentation inducer project, strain DRC41, OD650, 48 h (AID 1152);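 also: E. coli MC1000 strain DRC41 lacking acrAB efflux pump and sulA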; settings: E. coli DRC41 (acrAB sulA), higher = more signal, called active from +8 up or from −8 down
[12] = small-molecule binders of probe aLefty1, primary screen, biochemical, small-molecule microarray, 635/667 nm fluorescence (AID 1153); settings: higher = more signal;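 also: score merges spot fluorescence with signal-to-noise ratio from the scanned slide images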
[13] = PSAC antagonists in infected red cells, primary screen, cell-based, P. falciparum Indochina, OD700, 1 h (AID 1154); settings: P. falciparum Indochina infected RBC osmotic lysis, higher = more signal, called active from +8 up or from −8 down
[14] = PSAC antagonists in infected red cells, primary screen, cell-based, P. falciparum Indochina, OD700, 2 h (AID 1155);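 also: lysis reports solute entry through the parasite surface anion channel PSAC; channel blockers reduce lysis of infected cells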; settings: P. falciparum Indochina infected erythrocytes, osmotic lysis OD700; higher = more signal, called active from +8 up or from −8 down
[15] = osmotic lysis modulators in infected erythrocytes, primary screen, PSAC antagonist project, cell-based, P. falciparum Indochina, OD700, 3 h (AID 1156); settings: higher = more signal, called active from +8 up or from −8 down
[16] = PSAC antagonists in infected red cells, primary screen, cell-based, P. falciparum Indochina, OD700, 18 h (AID 1157); settings: P. falciparum Indochina infected erythrocytes, osmotic lysis OD700, 18 h; higher = more signal, called active from +8 up or from −8 down
[17] = modulators of S6 phosphorylation in cells, primary screen, cell-based, A549, cytoblot, luminescence, serum-stimulated (AID 1158); settings: A549 phospho-S6 cytoblot, 5 h, higher = more signal;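 also: serum-stimulated A549 lung adenocarcinoma cells; signal is phosphorylated S6 detected by cytoblot immunostaining with HRP secondary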
[18] = target: NADPH oxidase 2 (Homo sapiens) (UniProt P04839); test: NOX2-dependent H2O2 signal modulators, primary screen, NOX inhibitor project, cell-based, HEK293-NOX2, PMA-stimulated, Amplex Red fluorescence (AID 1159); settings: 45 min, higher = more signal, called active from +8 up or from −8 down; also: test concentration not given here
Chain of NADPH oxidase 2 (Homo sapiens) (P04839 whole entry, looked up): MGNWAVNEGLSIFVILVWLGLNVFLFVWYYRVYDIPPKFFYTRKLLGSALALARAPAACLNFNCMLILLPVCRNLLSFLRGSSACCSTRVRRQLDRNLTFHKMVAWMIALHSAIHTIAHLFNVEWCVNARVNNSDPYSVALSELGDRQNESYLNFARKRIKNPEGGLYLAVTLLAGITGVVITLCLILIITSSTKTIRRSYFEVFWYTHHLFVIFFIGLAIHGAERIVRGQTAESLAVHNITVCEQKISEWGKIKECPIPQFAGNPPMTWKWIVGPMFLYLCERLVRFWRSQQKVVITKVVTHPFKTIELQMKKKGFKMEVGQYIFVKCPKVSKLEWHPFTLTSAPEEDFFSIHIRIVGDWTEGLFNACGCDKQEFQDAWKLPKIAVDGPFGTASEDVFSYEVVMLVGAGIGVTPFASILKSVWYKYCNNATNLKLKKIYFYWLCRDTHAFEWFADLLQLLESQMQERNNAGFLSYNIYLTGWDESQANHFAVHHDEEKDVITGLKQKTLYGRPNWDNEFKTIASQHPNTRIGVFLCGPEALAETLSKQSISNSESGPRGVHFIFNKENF

[19] = target: NADPH oxidase 4 (Homo sapiens) (UniProt Q9NPH5); test: NOX4-dependent H2O2 signal modulators, primary screen, NOX inhibitor project, cell-based, HEK293-NOX4, tetracycline-induced, Amplex Red fluorescence (AID 1160); settings: 45 min, higher = more signal, called active from +8 up or from −8 down
Chain of NADPH oxidase 4 (Homo sapiens) (Q9NPH5 whole entry, looked up): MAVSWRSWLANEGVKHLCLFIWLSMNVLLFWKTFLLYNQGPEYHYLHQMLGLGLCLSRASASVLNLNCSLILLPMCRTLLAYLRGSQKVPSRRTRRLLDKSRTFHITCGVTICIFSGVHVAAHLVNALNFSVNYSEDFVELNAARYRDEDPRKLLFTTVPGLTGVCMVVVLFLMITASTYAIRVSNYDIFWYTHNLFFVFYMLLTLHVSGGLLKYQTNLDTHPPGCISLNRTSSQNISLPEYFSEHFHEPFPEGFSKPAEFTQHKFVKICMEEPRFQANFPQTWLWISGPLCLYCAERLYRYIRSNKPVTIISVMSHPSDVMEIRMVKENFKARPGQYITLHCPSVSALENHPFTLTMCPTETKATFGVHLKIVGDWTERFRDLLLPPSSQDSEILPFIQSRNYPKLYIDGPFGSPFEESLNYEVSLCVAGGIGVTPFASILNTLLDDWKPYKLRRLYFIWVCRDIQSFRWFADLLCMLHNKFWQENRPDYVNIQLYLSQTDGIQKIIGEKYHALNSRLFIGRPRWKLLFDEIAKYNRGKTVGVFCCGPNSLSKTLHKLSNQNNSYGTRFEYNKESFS

[20] = target: NADPH oxidase 5 (Homo sapiens) (UniProt Q96PH1); test: NOX5-dependent H2O2 signal modulators, primary screen, NOX inhibitor project, cell-based, HEK293-NOX5, Amplex Red fluorescence (AID 1161); settings: HEK293-NOX5, ionomycin, 45 min, higher = more signal
Chain of NADPH oxidase 5 (Homo sapiens) (Q96PH1 whole entry, looked up): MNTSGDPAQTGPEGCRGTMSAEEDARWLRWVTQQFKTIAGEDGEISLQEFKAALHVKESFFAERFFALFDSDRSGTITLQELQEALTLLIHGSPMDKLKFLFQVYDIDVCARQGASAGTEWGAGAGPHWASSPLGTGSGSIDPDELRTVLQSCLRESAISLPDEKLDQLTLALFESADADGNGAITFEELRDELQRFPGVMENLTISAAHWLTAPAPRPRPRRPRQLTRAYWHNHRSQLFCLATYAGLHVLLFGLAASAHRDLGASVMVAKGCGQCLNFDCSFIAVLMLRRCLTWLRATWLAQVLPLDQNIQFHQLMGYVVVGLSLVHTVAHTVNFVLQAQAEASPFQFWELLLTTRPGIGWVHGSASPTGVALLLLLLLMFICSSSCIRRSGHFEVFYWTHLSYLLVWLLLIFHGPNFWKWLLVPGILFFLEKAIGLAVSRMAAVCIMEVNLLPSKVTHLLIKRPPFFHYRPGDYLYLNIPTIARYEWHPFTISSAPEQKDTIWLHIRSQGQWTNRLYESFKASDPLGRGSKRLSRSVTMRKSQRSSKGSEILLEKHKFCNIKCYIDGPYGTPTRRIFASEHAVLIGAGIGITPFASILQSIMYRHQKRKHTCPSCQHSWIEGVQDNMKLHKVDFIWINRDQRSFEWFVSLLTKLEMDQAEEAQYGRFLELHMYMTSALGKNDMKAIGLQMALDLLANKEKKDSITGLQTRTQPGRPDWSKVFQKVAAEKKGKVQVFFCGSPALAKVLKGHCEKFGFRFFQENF

Structure (SMILES)	composite z-score [1]	z-score [2]	z-score [3]	z-score [4]	z-score [5]	composite z-score [6]	composite z-score [7]	composite z-score (Torsin-1A (Homo sapiens) [8])	composite z-score (Torsin-1A (Homo sapiens) [9])	composite z-score [10]	z-score [11]	composite z-score [12]	z-score [13]	z-score [14]	z-score [15]	z-score [16]	z-score [17]	z-score [18]	z-score [19]	z-score [20]
CCOC(=O)C1=CC[C@@H](c2ccccc2)N(S(=O)(=O)c2ccc(C)cc2)[C@H]1c1ccccc1	0.144	-3.01 (inactive)	1.29 (inactive)	-0.0228 (inactive)	1.31 (inactive)	1.46	0.115	0.345	0.626	-0.627	-1.11 (inactive)	0.155	1.97 (inactive)	0.945 (inactive)	0.369 (inactive)	0.24 (inactive)	-0.685	0.18 (inactive)	-0.464 (inactive)	1.75
[N-]=[N+]=Nc1ccccc1C[C@@]1(C(N)=O)N=C(c2ccc(OCCCO)cc2)O[C@@H]1c1ccccc1N=[N+]=[N-]	0.351	-5.17 (inactive)	-0.0225 (inactive)	-0.207 (inactive)	-1.89 (inactive)	0.823	0.258	0.252	0.789	-0.535	0.587 (inactive)	0.0211	30.4 (active)	25.3 (active)	2.63 (inactive)	1.35 (inactive)	2.05	-0.0581 (inactive)	-1.11 (inactive)	-1.55
CCCC[C@@H](O)C1=C(COC)C[C@H]2C(=O)N(Cc3ccccc3)C(=O)[C@H]2[C@H]1CO	0.0314	-0.168 (inactive)	0.102 (inactive)	0.216 (inactive)	-0.566 (inactive)	-0.0045	-0.204	0.707	0.69	1.02	0.878 (inactive)	-0.103	1.83 (inactive)	-0.384 (inactive)	-0.157 (inactive)	0.133 (inactive)	0.304	-0.725 (inactive)	0.282 (inactive)	0.373
COc1cc2c(cc1O)C(c1ccc(CN3CCCC3)cc1)N(Cc1cc3c(cc1Br)OCO3)CC2 (stereo not given)	-0.116	-3.59 (inactive)	-0.587 (inactive)	0.389 (inactive)	-0.0519 (inactive)	0.881	-0.128	-0.231	0.513	-1.01	-2.4 (inactive)	-0.138	3.92 (inactive)	0.984 (inactive)	0.782 (inactive)	0.526 (inactive)	0.0637	-3.51 (inactive)	-2.64 (inactive)	-3.57
COc1cc(OC)c(C(O)C2C=CC3C(=O)N(Cc4ccccc4)C(=O)C3N2n2cnnc2)cc1Br (stereo not given)	0.25	-3.56 (inactive)	-0.664 (inactive)	0.677 (inactive)	-1.4 (inactive)	1.22	-0.0087	2.73	2.4	0.116	-1.21 (inactive)	0.0509	-0.0011 (inactive)	-0.731 (inactive)	1.34 (inactive)	-2.29 (inactive)	1.71	-3.2 (inactive)	-1.35 (inactive)	-3.53
C=C[C@H](C)[C@H](OC(=O)Nc1ccc(SC)cc1)c1ccc(OCCO)cc1	0.448	-3.53 (inactive)	0.0722 (inactive)	7.78 (inactive)	1.58 (inactive)	0.374	-0.0221	0.766	0.937	1.33	-1.79 (inactive)	0.329	27.6 (active)	15.6 (active)	1.91 (inactive)	0.184 (inactive)	1.58	-0.831 (inactive)	-0.356 (inactive)	-0.756
CS(=O)(=O)CCOC(=O)C1=CC(CCCO)=CC(c2ccc(CN3CCCC3)cc2)N(Cc2sc3ccccc3c2Cl)C=C1C(=O)OCCS(C)(=O)=O (stereo not given)	0.689	-1.29 (inactive)	1.13 (inactive)	2.08 (inactive)	0.274 (inactive)	2.48	0.794	1.4	2.18	1.18	-0.794 (inactive)	0.85	3.35 (inactive)	0.586 (inactive)	0.51 (inactive)	0.428 (inactive)	-0.261	0.44 (inactive)	-0.567 (inactive)	-0.719
COC(=O)[C@@H]1N=C(c2ccc(OCCCO)cc2)O[C@@H]1C	0.186	0.0511 (inactive)	-0.123 (inactive)	-0.31 (inactive)	0.421 (inactive)	-0.69	0.0225	0.0429	-0.425	0.369	0.608 (inactive)	0.0945	19 (active)	2.23 (inactive)	0.404 (inactive)	0.448 (inactive)	0.299	-1.93 (inactive)	0.134 (inactive)	-0.647
CN1C(=O)C2C=CC(C(O)c3cccn3C)N(Nc3ccc([N+](=O)[O-])cc3[N+](=O)[O-])C2C1=O (stereo not given)	0.28	0.515 (inactive)	-0.255 (inactive)	1.4 (inactive)	1.36 (inactive)	0.724	0.188	0.799	0.437	-0.0299	-0.824 (inactive)	0.551	0.627 (inactive)	1.31 (inactive)	-0.0499 (inactive)	1.17 (inactive)	-1.11	-0.797 (inactive)	-1.5 (inactive)	-1.27
